Here are results for 7 compounds from PubChem BioAssay (Tox21).

Assay [1] in a line: Nuclear factor erythroid 2-related factor 2/antioxidant responsive element (Nrf2/ARE) small molecule agonists: qHTS cell viability counter screen in human keratinocytes (AID 1919968; active means well fitted curve in the direction sought with a large enough effect in the repeat runs; an effect the other way counts as inactive or inconclusive; further: nearly all actives have a fitted effect of over 55% in size). Summed up:
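Cells of the KeratinoSens line were plated at 1,500 per well and left for 5 h before compound transfer from DMSO stocks. After a 23 h incubation (37 C, 5% CO2), CellTiter-Fluor was added. Signal was taken as fluorescence intensity 1 h later.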
(In qHTS, concentration-response curves come from the screen itself.)

A short description of assay [2]: Nuclear factor erythroid 2-related factor 2/antioxidant responsive element (Nrf2/ARE) small molecule agonists: luciferase reporter gene qHTS assay in human keratinocytes (AID 1919969). Further: nearly all actives have a fitted effect of over 35% in size. Further: potency means the concentration at half of the fitted maximal effect.
Assay [3] has as its target Gonadotropin-releasing hormone receptor (Homo sapiens) (UniProt P30968). The assay can be described thus: Human gonadotropin-releasing hormone receptor (GnRHR) small molecule agonists, calcium flux assay in GnRHR-HEK293 cells (AID 1920063). Further: nearly all actives have a fitted effect of over 35% in size. The method, boiled down:
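Compounds dissolved in DMSO are pin-transferred onto dye-loaded GnRHR-HEK293 cells, which were seeded 18 h before at 37 C/5% CO2. Calcium signal is read as fluorescence intensity at 1 s intervals for 3 min.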
(In general: Calcium flux is commonly read through the fluorescence of an indicator in the cells.)

Assay [4] has as its target KiSS-1 receptor (Homo sapiens) (UniProt Q969F8). The assay can be described thus: Human kisspeptin (KISS1R) small molecule agonists, calcium flux assay in KISS1R-HEK293 cells (AID 1920064; active means well fitted curve in the direction sought with a large enough effect in the repeat runs; an effect the other way counts as inactive or inconclusive). The method, boiled down: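 Cell line: HEK293, stable human KISS1R. Dye loading 1 h at 37 C after 18 h culture. Read: kinetic fluorescence, 480/540 nm, 3 min at 1 s intervals.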
Assay [5] in a line: G protein-coupled receptor (GPCR) small molecule agonists, calcium flux assay: HEK293 wild type cell line counter screen (AID 1920065). Summed up: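 Tox21 10K compounds, 15 concentrations each in triplicate, pin-transferred in DMSO onto dye-loaded cells; kinetic read at 480/540 nm for 3 min, 1 s intervals.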
Assay [6] in a line: p53 small molecule agonists, cell-based qHTS assay with human liver microsomes (AID 1963577).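 Further: p53 response element beta-lactamase reporter cells with liver microsomes plus NADPH.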 Summed up: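 With metabolic activation: human liver microsomes (0.5 mg/mL final) plus NADPH (0.5 mg/mL final) added alongside compounds to p53RE-bla cells; 16 h 37 C exposure; beta-lactamase read by LiveBLAzer fluorescence.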
Assay [7] in a line: p53 small molecule agonists, cell-based qHTS assay with human liver microsomes: qHTS cell viability counter screen (AID 1963579). Further: nearly all actives have a fitted effect of over 45% in size. Summed up:
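Metabolic activation used human liver microsomes and NADPH, both 0.5 mg/mL final, over 16 hours at 37 C on p53RE-bla cells (4,000/well). Cytotoxicity measured by CellTiter-Glo luminescence, 30 min at room temperature.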

Assay [8] is described as follows: p53 small molecule agonists, cell-based qHTS assay with rat liver microsomes: qHTS cell viability counter screen (AID 1963580). Further: nearly all actives have a fitted effect of over 45% in size. The method, boiled down: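 Counter screen for cytotoxicity under metabolic activation: rat liver microsomes and NADPH, 0.5 mg/mL final each, added with compounds to p53RE-bla HCT-116 cells; 16 h at 37 C, then ATP luminescence read.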
A short description of assay [9]: p53 small molecule agonists, cell-based qHTS assay: qHTS cell viability counter screen (AID 1963581). Further: nearly all actives have a fitted effect of over 45% in size. Summed up: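 ATP content measured by luminescence in HCT-116 p53RE-bla cells treated 16 h at 37 C, same wells as the reporter screen.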
Assay [10] is described as follows: p53 small molecule agonists, cell-based qHTS assay (AID 1963582; active means well fitted activation curve with a large enough effect in the signal ratio in the repeat runs, not every such curve was filed as active; the % refers to the signal ratio). Summed up: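 16 h compound exposure (37 C) of p53 response element–bla cells, preceded by 5 h recovery at 37 C/5% CO2; read-out via LiveBLAzer B/G FRET substrate, 2 h RT, fluorescence intensity.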
Assay [11] addresses 5-hydroxytryptamine receptor 2A (Homo sapiens) (UniProt P28223). Nature of the assay: 5-hydroxytryptamine receptor 2A (HTR2A) small molecule antagonists, cell-based qHTS assay (AID 1963586). Further: nearly all actives have a fitted effect of over 45% in size. The method, boiled down: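 CHO cells stably expressing human HTR2A were plated for 18 h at 37 C, then loaded with calcium dye for 1 h. Compounds were preincubated 5 min at room temperature before DOI (4 nM solution) was added. Kinetic fluorescence was read for 3 min.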

The target is the same in assay [12]. The assay can be described thus: 5-hydroxytryptamine receptor 2A (HTR2A) small molecule agonists, cell-based qHTS assay (AID 1963587). Further: nearly all actives have a fitted effect of over 30% in size. Summed up:
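HTR2A-CHO cells, plated 18 h at 37 C/5% CO2, dye-loaded 1 h at 37 C; compounds in DMSO added by pin tool (agonist mode). Intracellular calcium flux read as kinetic fluorescence on FDSS over 2 min at 1 s intervals.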

The target in assay [13] is Muscarinic acetylcholine receptor M1 (Homo sapiens) (UniProt P11229). Nature of the assay: Cholinergic receptor muscarinic 1 (CHRM1) small molecule antagonists, cell-based qHTS assay (AID 1963588). Further: nearly all actives have a fitted effect of over 40% in size. Summed up:
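Compounds were tested at 15 concentrations in three independent runs. Dye-loaded CHRM1-CHO cells were exposed 5 min at room temperature before stimulation by acetylcholine added at 50nM. Intracellular calcium was read kinetically on FDSS for 3 min.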

The target is the same in assay [14]. The assay can be described thus: Cholinergic receptor muscarinic 1 (CHRM1) small molecule agonists, cell-based qHTS assay (AID 1963589). Further: nearly all actives have a fitted effect of over 35% in size. Summed up: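 Homogeneous fluorescence calcium flux, agonist mode. Human M1-expressing CHO cells; compound dosed at 15 concentrations, three independent runs; signal sampled every 1 sec.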
Assay [15] in a line: cAMP Responsive Elements (CRE) small molecule agonists, cell-based qHTS assay (AID 1963590). Summed up:
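HEK 293T cells stably bearing CRE-bla were plated at 2,000 cells per well and rested 18 h. Compounds, positive controls or DMSO were added for 3 h at 37 C. LiveBLAzer B/G substrate was then loaded for 2 h at room temperature.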

Assay [16] in a line: cAMP Responsive Elements (CRE) small molecule antagonists, cell-based qHTS assay (AID 1963591; active means well fitted inhibition curve with a large enough effect in the signal ratio in the repeat runs, not every such curve was filed as active; the % refers to the signal ratio). Summed up:
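First, CRE-bla HEK293T cells settled 18 h at 37 C. Next, compound and 0.25 uM final NKH477 were applied for 3 h. Last, LiveBLAzer B/G substrate was loaded for 2 h at room temperature.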

For assay [17], the target named is Beta-2 adrenergic receptor (Homo sapiens) (UniProt P07550). Nature of the assay: Adrenergic beta2 receptor (ADRB2) small molecule antagonists, cell-based qHTS assay (AID 1963592). Further: series mostly up to about 92 µM; nearly all actives have a fitted effect of over 50% in size. Summed up:
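Assay format: CHO-ADRB2 cells, 18-20hr seeding at 37C/5% CO2, then compound plus 1nM isoproterenol agonist mix for 0.5hr RT. Homogeneous time-resolved fluorescence cAMP detection after 1hr, expressed as 665/615 nm ratio.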

The target in assay [18] is D(2) dopamine receptor (Homo sapiens) (UniProt P14416). Nature of the assay: Dopamine D2 receptor (DRD2) small molecule agonists, cell-based qHTS assay (AID 1963594). Further: nearly all actives have a fitted effect of over 35% in size. The method, boiled down: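 HEK293 cells stably expressing DRD2 were cultured 24 h at 37 C, then given Ro20-1724 (0.1 mM final) and compounds for 10 min at room temperature. NKH477 (200nM) was then added for 30 min. cAMP was read by HTRF.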

Assay [19] has the same target. Nature of the assay: Dopamine D2 receptor (DRD2) small molecule antagonists, cell-based qHTS assay (AID 1963595; active means well fitted inhibition curve with a large enough effect in the signal ratio in the repeat runs, with a control signal flat; the % refers to the signal ratio). The method, boiled down: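 HEK293 cells stably expressing DRD2 were preincubated with 0.1 mM Ro20-1724, then with compound for 10 min at room temperature. Cells were stimulated with 200 nM NKH477 plus 12 nM quinpirole for 30 min, and cAMP was read by HTRF.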

Assay [20] in a line: p53 small molecule agonists, cell-based qHTS assay with rat liver microsomes (AID 1963578). Summed up: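 Metabolic activation by rat liver microsomes and NADPH, each 0.5 mg/mL final, added right after compounds to p53RE-bla reporter cells (4,000/well, plated 5 h earlier). 16 h at 37 C, then LiveBLAzer substrate for 2 h at room temperature in the dark; fluorescence read-out.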

Records with an inconclusive call do not appear. A structure can be active in one record and inactive in another. Active and inactive are the calls of the source. Unless noted, the call rests on the fitted dose curve.

5-hydroxytryptamine receptor 2A (Homo sapiens), sequence (P28223 whole entry, looked up): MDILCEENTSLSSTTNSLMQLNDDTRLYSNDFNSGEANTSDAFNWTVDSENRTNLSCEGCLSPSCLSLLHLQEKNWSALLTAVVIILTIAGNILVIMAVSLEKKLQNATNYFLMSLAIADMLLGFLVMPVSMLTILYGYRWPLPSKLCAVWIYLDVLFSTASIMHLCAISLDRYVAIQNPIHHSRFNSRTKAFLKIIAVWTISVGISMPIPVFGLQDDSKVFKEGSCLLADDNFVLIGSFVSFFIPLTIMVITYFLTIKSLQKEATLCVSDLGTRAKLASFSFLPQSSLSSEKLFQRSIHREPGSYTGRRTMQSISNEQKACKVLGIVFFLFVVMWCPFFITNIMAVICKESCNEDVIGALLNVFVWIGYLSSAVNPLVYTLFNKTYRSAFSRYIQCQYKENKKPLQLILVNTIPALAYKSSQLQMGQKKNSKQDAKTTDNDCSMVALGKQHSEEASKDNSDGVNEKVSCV
Muscarinic acetylcholine receptor M1 (Homo sapiens), sequence (P11229 whole entry, looked up): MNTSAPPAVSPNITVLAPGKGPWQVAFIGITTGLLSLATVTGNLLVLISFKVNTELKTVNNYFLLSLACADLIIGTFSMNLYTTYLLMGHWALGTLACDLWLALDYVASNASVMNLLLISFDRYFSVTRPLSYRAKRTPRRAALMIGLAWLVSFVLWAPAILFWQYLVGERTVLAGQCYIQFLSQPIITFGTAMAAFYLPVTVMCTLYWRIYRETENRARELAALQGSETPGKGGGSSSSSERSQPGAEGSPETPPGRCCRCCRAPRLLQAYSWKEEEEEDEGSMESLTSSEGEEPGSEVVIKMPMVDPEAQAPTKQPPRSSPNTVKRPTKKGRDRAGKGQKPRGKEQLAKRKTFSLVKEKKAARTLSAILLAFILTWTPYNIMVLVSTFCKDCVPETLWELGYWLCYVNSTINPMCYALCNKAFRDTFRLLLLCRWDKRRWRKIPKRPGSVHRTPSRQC
D(2) dopamine receptor (Homo sapiens), sequence (P14416 whole entry, looked up): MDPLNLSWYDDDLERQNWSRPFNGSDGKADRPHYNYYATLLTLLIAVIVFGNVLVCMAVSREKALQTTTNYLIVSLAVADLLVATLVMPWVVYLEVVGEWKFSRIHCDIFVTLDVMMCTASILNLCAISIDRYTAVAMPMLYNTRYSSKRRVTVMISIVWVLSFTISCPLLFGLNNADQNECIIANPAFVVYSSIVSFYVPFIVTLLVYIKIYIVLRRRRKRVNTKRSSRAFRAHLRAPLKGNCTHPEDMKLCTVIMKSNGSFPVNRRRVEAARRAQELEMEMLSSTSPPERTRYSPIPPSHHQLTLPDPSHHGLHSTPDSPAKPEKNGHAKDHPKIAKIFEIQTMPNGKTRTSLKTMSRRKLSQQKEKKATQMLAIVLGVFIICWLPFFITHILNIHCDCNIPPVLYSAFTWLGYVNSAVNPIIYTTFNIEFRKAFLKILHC
Gonadotropin-releasing hormone receptor (Homo sapiens), sequence (P30968 whole entry, looked up): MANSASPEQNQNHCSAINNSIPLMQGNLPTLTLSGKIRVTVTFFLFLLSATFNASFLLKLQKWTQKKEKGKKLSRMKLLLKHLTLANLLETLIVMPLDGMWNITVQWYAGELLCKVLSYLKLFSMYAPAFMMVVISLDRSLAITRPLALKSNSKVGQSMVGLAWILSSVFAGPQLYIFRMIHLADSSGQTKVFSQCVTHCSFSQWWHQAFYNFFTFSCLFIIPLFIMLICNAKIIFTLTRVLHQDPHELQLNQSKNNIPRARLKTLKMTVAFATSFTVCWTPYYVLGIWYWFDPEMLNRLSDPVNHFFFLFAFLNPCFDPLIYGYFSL
KiSS-1 receptor (Homo sapiens), sequence (Q969F8 whole entry, looked up): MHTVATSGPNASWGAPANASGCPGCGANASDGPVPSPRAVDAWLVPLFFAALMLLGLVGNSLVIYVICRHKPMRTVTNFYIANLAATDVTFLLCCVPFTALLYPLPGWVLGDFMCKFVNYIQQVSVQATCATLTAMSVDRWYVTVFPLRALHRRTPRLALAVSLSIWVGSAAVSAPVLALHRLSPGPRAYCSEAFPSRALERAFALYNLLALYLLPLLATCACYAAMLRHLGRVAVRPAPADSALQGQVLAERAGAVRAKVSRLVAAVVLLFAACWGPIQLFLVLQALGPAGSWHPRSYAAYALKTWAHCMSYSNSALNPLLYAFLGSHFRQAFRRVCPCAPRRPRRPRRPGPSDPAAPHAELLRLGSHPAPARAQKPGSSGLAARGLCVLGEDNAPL
Beta-2 adrenergic receptor (Homo sapiens), sequence (P07550 whole entry, looked up): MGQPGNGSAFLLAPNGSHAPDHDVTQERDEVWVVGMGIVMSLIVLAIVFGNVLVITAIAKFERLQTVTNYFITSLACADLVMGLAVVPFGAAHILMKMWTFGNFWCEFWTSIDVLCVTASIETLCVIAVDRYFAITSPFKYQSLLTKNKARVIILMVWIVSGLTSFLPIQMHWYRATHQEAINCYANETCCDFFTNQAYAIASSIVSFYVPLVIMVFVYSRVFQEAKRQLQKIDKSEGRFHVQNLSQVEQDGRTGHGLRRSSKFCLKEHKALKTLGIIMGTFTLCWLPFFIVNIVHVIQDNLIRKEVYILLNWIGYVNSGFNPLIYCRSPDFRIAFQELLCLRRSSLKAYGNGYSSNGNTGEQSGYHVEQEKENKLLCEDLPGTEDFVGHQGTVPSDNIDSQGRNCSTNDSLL

As to `Cn1cc[n+](C)c1` (tested in a mixture with another compound), the Potency entry in assay [1], in assay [2], in [3], in [4], in assay [5] and in [6] was “inactive” each time. Besides, the Potency result in assay [7], in assay [8], in assay [9], in assay [10], in [11] and in assay [12] was “inactive” each time. Also, the Potency entry in assay [13], in assay [14], in assay [15], in [16], in assay [17] and in [18] was “inactive” each time. Besides, in [19], the Potency result is “inactive”.
As for `c1ccc2c(c1)oc1ccccc12`, the Potency entry in assay [1], in [2], in assay [3], in assay [4], in [5] and in assay [6] was “inactive” each time. For the same compound, the Potency result in assay [20], in [8], in assay [9], in [10], in [11] and in assay [12] was “inactive” in each case. For the same compound, the Potency result in assay [13], in assay [14], in assay [15], in assay [16], in [17] and in assay [18] was “inactive” throughout. The Potency result in assay [19] was “inactive”.
As to `CCC(C)Cl` (stereo unspecified), the Potency result in [1], in assay [2], in assay [3], in assay [4], in assay [5] and in [6] was “inactive” throughout. The Potency result in assay [7], in assay [8], in [9], in assay [10], in assay [11] and in assay [12] was “inactive” throughout. Besides, the Potency entry in assay [13], in [15], in assay [16], in [17], in assay [18] and in [19] was “inactive” throughout.
As for `CCCCOC(=O)c1ccccc1C(=O)O`, the Potency result in assay [1], in [2], in assay [3], in assay [4], in assay [5] and in [20] was “inactive” each time. The Potency entry in assay [7], in [8], in assay [9], in assay [10], in [11] and in [12] was “inactive” in each case. The Potency entry in assay [13], in assay [14], in assay [15], in assay [16], in assay [17] and in assay [18] was “inactive” in each case. Besides, in assay [19], the Potency result was “inactive”.
On to `Clc1ccc(C(Cl)(Cl)Cl)c(Cl)c1`, for which the Potency entry in assay [1], in assay [2], in assay [3], in assay [4], in assay [5] and in assay [20] was “inactive” each time. Moreover, the Potency result in [7], in [8], in assay [9], in assay [10], in assay [11] and in [12] was “inactive” throughout. The Potency entry in assay [13], in assay [14], in assay [15], in assay [16], in assay [17] and in assay [18] was “inactive” throughout. Further, in [19], the Potency result is “inactive”.
In the case of `Oc1ccccc1-c1ccccc1`, the Potency result in [1], in assay [3], in assay [4], in assay [5], in assay [20] and in [7] was “inactive” each time. The Potency entry in [8], in [9], in [10], in assay [11], in assay [12] and in assay [13] was “inactive” in each case. Moreover, the Potency entry in [14], in assay [15], in assay [16], in [17], in assay [18] and in assay [19] was “inactive” in each case. Besides, the Potency in assay [2] is 62.6 µM (active) and inactive.
In the case of `C=C(C)CCl`, the Potency result in assay [1], in [2], in assay [3], in [4], in assay [5] and in assay [20] was “inactive” throughout. For the same compound, the Potency entry in [7], in assay [8], in assay [9], in [10], in assay [11] and in assay [12] was “inactive” each time. In addition, the Potency entry in assay [13], in assay [14], in assay [16], in assay [17], in assay [18] and in assay [19] was “inactive” throughout.
